Screening data (PubChem)
A selection: hits, their analogues and other compounds. The true share with any hit is near 17%.
TDP1 block – TDP1 (human) enzyme inhibition; AID 485290; Q9NUW8; 350,000 tested, 0.28% active; Potency, µM (titrated, usually from 130 µM), most hits filed as inhibitors; recombinant TDP1, AlphaScreen DNA substrate cleavage; also: nearly all actives have a fitted effect of over 40% in size
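E. coli-derived human Tdp1, 1 nM final. Cpd preinc 15 min RT; substrate 15 nM final, 5 min RT; AS bead mix 10 ug/ml final, 10 min RT. Signal loss = tyrosine-FITC cleavage. No-enzyme wells = max signal.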
TDP1 cell CPT – DT40-hTDP1 cell growth loss with CPT; 420,000 tested, 12% active; chicken DT40 Tdp1-/-;hTDP1 cells + 20 nM CPT, ATP luminescence, 48 h; Potency, µM (doses to about 46.2 µM), most hits filed as inhibitors; also: nearly all actives have a fitted effect of over 55% in size
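Chicken DT40 Tdp1-/- cells complemented with human TDP1, 400 cells/well, exposed to compounds plus 20 nM camptothecin for at least 48 h at 37 C; viability read as ATP content by CellTiter-Glo luminescence.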
ClpP mod – qHTS Assay for Activators of ClpP; purified B. subtilis ClpP, FRET peptide cleavage, 20 min; 340,000 tested, 1.9% active; Potency, µM (titrated, usually from 57.5 µM); AID 651965, 2013; active = well fitted falling curve with a large enough effect; inconclusive = small, poorly fitted or top-dose-only effect; inactive = no such curve, though single readings can be large or run the other way; also: the source files actives as falling curves though it sought activators and does not explain the sign; nearly all actives have a fitted effect of over 65% in size
Target sequence (P80244 whole entry, looked up): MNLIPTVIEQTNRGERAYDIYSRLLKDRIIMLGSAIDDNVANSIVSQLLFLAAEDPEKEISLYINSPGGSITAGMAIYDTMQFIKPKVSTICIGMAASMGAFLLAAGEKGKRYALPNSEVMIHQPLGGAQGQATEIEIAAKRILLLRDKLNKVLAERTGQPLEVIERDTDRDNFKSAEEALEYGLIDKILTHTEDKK
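Buffer: 100 mM Tris/HCl pH8, 100 mM KCl, 0.05% low protease BSA, 2.5% glycerol, 0.01% Tween-20. ClpP 10 microg/mL final; 20 min RT; delta FRET normalized to ADEP and DMSO controls.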
TDP1 cell noCPT – qHTS for Inhibitors of human tyrosyl-DNA phosphodiesterase 1 (TDP1): qHTS in cells in absence of CPT | Potency, µM (highest dose often 46.2 µM), actives largely listed as inhibitors | 420,000 tested, 15% active | AID 686978, 2013 | DT40 Tdp1-/- hTDP1 cells, no CPT, ATP luminescence, 48 h; also: nearly all actives have a fitted effect of over 55% in size
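Growth of hTDP1-complemented DT40 Tdp1-knockout cells is measured by ATP luminescence after at least 48 hr compound exposure at 37 °C, with DMSO substituting for the 20 nM CPT used in the parallel screen.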
Each line names hits and unclear results; the compound was inactive in the other large screens. Unless noted, calls follow the shape of the dose curve; as a rule, active = well fitted curve in the direction sought with a large enough effect; inconclusive = small, poorly fitted or top-dose-only effect, or another doubt; inactive = no such curve, though single readings can be large; an effect the other way counts as inactive or inconclusive.

O=C1CSC(=S)N1Cc1cccs1	TDP1 cell CPT inconclusive, TDP1 cell noCPT 18.4µM (no result: TDP1 block)
CCOC(=O)C1=NNC(C(=O)c2ccc(Cl)cc2)C1c1ccccc1 (centres undefined)	none
COc1ccc(CN(C(=O)CSc2nnc(-c3ccccc3C)o2)c2ccc(F)cc2)cc1	TDP1 cell CPT inconclusive, TDP1 cell noCPT 23.1µM
Cc1ccc(NC(=O)c2ccc(S(=O)(=O)NCc3cccnc3)cc2)cc1C	TDP1 cell CPT inconclusive, TDP1 cell noCPT inconclusive (no result: ClpP mod)
Cc1ccc(NS(=O)(=O)c2ccc3c(c2)N(C)CCO3)cc1C	none (no result: TDP1 cell CPT, ClpP mod, TDP1 cell noCPT)
O=C(CCN1C(=O)/C(=C\c2ccccc2Cl)SC1=S)N1CCN(c2ccccc2)CC1	TDP1 cell CPT 16µM, TDP1 cell noCPT 10µM
CC(=O)c1ccc(-c2[nH]c3ccccc3c2CCN2C(=O)c3ccccc3C2=O)cc1	TDP1 cell CPT inconclusive, TDP1 cell noCPT inconclusive (no result: TDP1 block)
Cc1ccc(CCNC(=O)CN2CCN(Cc3ccc(Cl)cc3)C2=O)cc1	TDP1 cell noCPT inconclusive
N#Cc1ccccc1NC(=O)C(=O)NCCc1csc(-c2ccc(C(F)(F)F)cc2)n1	TDP1 cell CPT inconclusive, TDP1 cell noCPT inconclusive
N#Cc1ccc(CSc2nc3c(c(=O)[nH]2)CCC3)cc1	none
Fc1ccccc1/C=N/Nc1ncnc2ccccc12	TDP1 cell CPT 6.5µM, TDP1 cell noCPT 15µM (no result: ClpP mod)
CCN(CC)c1ccc(S(=O)(=O)N2CCOCC2)cc1NC(=O)CSc1nncn1C	none
Cc1c(N2C(=O)c3ccc4c5c(ccc(c35)C2=O)CC4)c(=O)n(-c2ccccc2)n1C	TDP1 block 18µM, TDP1 cell CPT inconclusive, ClpP mod inconclusive, TDP1 cell noCPT inconclusive
CC(C)(C)c1ccc(C(=O)NNC(=O)CNC(=O)c2cccs2)cc1	none
Cc1cc(C)c(O)c(-c2cc(C(=O)Nc3ccc(S(=O)(=O)N4CCOCC4)cc3)[nH]n2)c1	TDP1 cell CPT 16µM, TDP1 cell noCPT 16µM
NCCNS(=O)(=O)c1cccc2cnccc12	TDP1 cell CPT 27µM, TDP1 cell noCPT 18µM (no result: ClpP mod)
Cc1cc(NC(=O)c2cccn2-c2nnc(N3CCCCC3)s2)ccc1Br	TDP1 cell CPT inconclusive, ClpP mod inconclusive, TDP1 cell noCPT inconclusive
COc1ccc(-n2c(C)nc3cc(C(=O)NC4CCCC4)ccc32)cc1	none
CCNc1nc(SCCOc2ccc(C)cc2)nc(N(C)C)n1	TDP1 cell CPT 16µM, TDP1 cell noCPT 21µM
CC(C)N(Cc1ccccc1)c1ncnc2c1nnn2C	TDP1 cell CPT inconclusive, TDP1 cell noCPT inconclusive
O=C(Nc1cc(F)ccc1F)C1CCCN(c2ncnc3c2nc2n3CCCCC2)C1 (centres undefined)	TDP1 cell CPT 15µM, TDP1 cell noCPT 13µM
CC(=O)Nc1ccc(-c2ccnc3c2CC(C)(C(=O)Nc2ccc(Cl)c(C(F)(F)F)c2)O3)cc1 (centres undefined)	TDP1 cell CPT 14.6µM, TDP1 cell noCPT 23.1µM (no result: TDP1 block)
O/N=C/c1ccccc1Oc1ccc(Cl)cc1	TDP1 cell CPT inconclusive, TDP1 cell noCPT 16µM
CC(Sc1nc(NCc2ccccc2)nc(N(C)C)n1)C(=O)Nc1ccccc1 (centres undefined)	TDP1 cell CPT 23.1µM, TDP1 cell noCPT 20.6µM
COc1ccccc1N1CCN(C(=O)Cn2ncc3c2-c2cc(C)ccc2OC3)CC1	TDP1 cell CPT 26µM, TDP1 cell noCPT 21µM
Cc1ccc(S(=O)(=O)CS(=O)(=O)c2ccc(C)cc2)cc1	none (no result: TDP1 block)
Cc1ccc(/C=C2\SC(=S)N(CCCC(=O)NNC(=O)c3ccccc3O)C2=O)cc1	TDP1 cell CPT inconclusive, TDP1 cell noCPT 18.4µM
CN(C)CCN(C)Cc1ccccc1Sc1cccc2ccccc12	TDP1 cell CPT 9.2µM, TDP1 cell noCPT 8.2µM
C[n+]1ccn(CC(=O)c2cccs2)c1	none (no result: TDP1 block)
Cc1oc2ccc(O)c(CN3CCN(C)CC3)c2c1C(=O)Nc1ccc(C(C)C)cc1	TDP1 cell CPT 16µM, TDP1 cell noCPT 21µM
COc1ccc(NC(=O)C23CC4CC(C2)CC(n2cnc(Br)n2)(C4)C3)cc1Cl	TDP1 cell CPT inconclusive, TDP1 cell noCPT 23µM
Cc1ccccc1Cc1c(C)nc2nc(SCC(=O)NC(C)c3ccccc3)nn2c1C (centres undefined)	TDP1 cell CPT 16µM, TDP1 cell noCPT inconclusive
CCOC(=O)c1c(C)oc2nc(C)nc(NCCCN3CCN(c4cc(C)ccc4C)CC3)c12	TDP1 cell CPT inconclusive
O=C(CCC1CCCN(C2C3CC4CC(C3)CC2C4)C1)NCc1ccc(F)c(F)c1 (centres undefined)	none (no result: ClpP mod)
O=S(=O)(NCc1ccccc1)c1ccc(Cl)cc1	none
CCN1C(=O)[C@H]2[C@@H](c3ccc(-c4ccc5c(c4)OCO5)c(OC)c3)N[C@@](C)(C(=O)OC)[C@H]2C1=O	TDP1 cell CPT inconclusive, ClpP mod inconclusive, TDP1 cell noCPT inconclusive
COC(=O)c1ccc(NC(=O)Cn2c(-c3nonc3N)nc3ccccc32)cc1	TDP1 cell CPT inconclusive
CCn1cnc2sc(-c3ccccc3)cc2c1=O	none
O=C(COc1ccccc1)Nc1ccc(Cl)c(-c2nc3ncccc3o2)c1	none (no result: TDP1 block)
Cc1cccc(NC(=O)C(CC(C)C)NC(=O)C2CCC(C)CC2)n1 (centres undefined)	none
COc1ccc(OCCNS(=O)(=O)c2ccc3oc4ccccc4c3c2)cc1	TDP1 cell CPT inconclusive
CCn1c(=O)cc(OCC(=O)NCCc2cccc(C)c2)c2ccccc21	TDP1 cell CPT inconclusive, TDP1 cell noCPT inconclusive (no result: ClpP mod)
CC1CCCCN1CCCNC(=O)c1cc(Sc2ccc(Cl)cc2)nc2ccccc12 (centres undefined)	TDP1 cell CPT 18µM, TDP1 cell noCPT 21µM
Cc1cc(C)c2oc(-c3cccc(NC(=O)COc4ccc(Cl)cc4C)c3C)nc2c1	TDP1 cell CPT 5µM (no result: TDP1 block)
Cc1cc(C(=O)CSc2nnnn2-c2ccc(O)cc2)c(C)n1C	TDP1 cell CPT inconclusive, TDP1 cell noCPT 16µM (no result: ClpP mod)
COc1cccc(Cl)c1NC(=O)N1CCN(c2cc(C)nc3ccccc23)CC1	TDP1 cell CPT 16.4µM, TDP1 cell noCPT inconclusive
CC1CC(C)CN(c2ncc3c(n2)CC(c2ccc(Cl)cc2)CC3=O)C1 (centres undefined)	TDP1 cell CPT inconclusive, TDP1 cell noCPT 8.2µM
O=C(Nc1ccccc1)Nc1cc(Cl)cc(Cl)c1	TDP1 cell CPT 6.5µM, TDP1 cell noCPT 12µM
COc1ncc(-c2ccc(N3C(c4ccsc4)=Cc4ccccc4C3CC(C)=O)cc2)cn1 (centres undefined)	TDP1 cell CPT inconclusive, TDP1 cell noCPT inconclusive (no result: TDP1 block)
COc1cc(NC(=O)c2cccs2)c(C(=O)OCC(=O)c2cc(C)n(-c3ccc(F)cc3)c2C)cc1OC	TDP1 cell noCPT inconclusive
CCOc1ccc(NC(=O)CN2C(=O)C(c3ccccc3)=NC23CCC(C)CC3)cc1 (centres undefined)	TDP1 cell CPT 16.4µM, TDP1 cell noCPT 16.4µM
COc1cc(CCC(=O)Nc2nnc(C)s2)cc(OC)c1OC	TDP1 cell CPT 4.6µM, TDP1 cell noCPT 2.9µM (no result: ClpP mod)
Cc1ccc(NC(=O)C(C)n2nnc3sc4c(c3c2=O)CCCC4)cc1Cl (centres undefined)	TDP1 cell CPT inconclusive, TDP1 cell noCPT 15µM
CCOc1ccccc1N1CCN(CC(=O)N(C)CC(=O)Nc2ccccc2CC)CC1	none (no result: TDP1 block)
